Consider 8 sequences from paper PMC7862700, “An all-to-all approach to the identification of sequence-specific readers for epigenetic DNA modifications on cytosine”.

Common to all, as to experiment: DAPPL (digital affinity profiling via proximity ligation, sequencing); 10 mM Tris-HCl pH 7.5, 50 mM NaCl, 1 mM DTT, 4% glycerol, room temperature, 30 min; GST-TFs on glutathione beads, 16-mer random dsDNA library, 0.1% formaldehyde crosslink after washing; high values mean tight binding
Common to all, as to conditions: protein: recombinant; tags: N-terminal GST; dsDNA, one strand shown

For test [1], the target named is T1, FEV (Homo sapiens, UniProt Q99581 1-238).
T1 sequence: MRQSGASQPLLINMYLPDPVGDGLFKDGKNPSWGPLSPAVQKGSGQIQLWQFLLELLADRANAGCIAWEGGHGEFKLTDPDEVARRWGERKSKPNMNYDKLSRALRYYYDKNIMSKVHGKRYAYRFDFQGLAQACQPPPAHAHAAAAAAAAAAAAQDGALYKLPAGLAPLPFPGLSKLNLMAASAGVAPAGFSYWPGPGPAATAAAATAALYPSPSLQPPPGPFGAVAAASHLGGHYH
Put shortly: (§1)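 In yeast, human transcription factors were expressed with a GST fusion, then pulled down on glutathione beads and given DNA barcodes. Pooled with a tag-only sample, they were exposed to 200 nmole of a 16-mer random double-stranded DNA library (Tris/NaCl/DTT/glycerol buffer, room temperature, 30 min), washed, crosslinked with 0.1% formaldehyde, proximity-ligated using BsaI/T4 ligase for 1 h at 37 °C, PCR-amplified and read on an Illumina NextSeq500. Each hexamer's frequency of reads for a factor, divided by the matching frequency for the tag-only sample, gives the binding signal.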

The target of test [2] is ETV5 (Homo sapiens, UniProt P41161 1-510). Put shortly:
as §1

Test [3] concerns the target T2, SPIC (Homo sapiens, UniProt Q8N5J4 1-248).
T2 sequence: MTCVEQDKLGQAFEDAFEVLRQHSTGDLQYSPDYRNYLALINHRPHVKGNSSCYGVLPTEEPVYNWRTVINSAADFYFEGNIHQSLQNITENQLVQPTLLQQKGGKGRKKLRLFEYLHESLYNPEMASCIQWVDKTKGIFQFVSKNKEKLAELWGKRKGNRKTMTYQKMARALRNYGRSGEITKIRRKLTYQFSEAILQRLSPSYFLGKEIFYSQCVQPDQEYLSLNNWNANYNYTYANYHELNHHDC
Put shortly: as §1

For test [4], the target named is ELF4 (Homo sapiens, UniProt Q99607 1-663). In outline: as §1
Test [5] concerns the target T3, ELK4 (Homo sapiens, UniProt P28324-2 1-405).
T3 sequence: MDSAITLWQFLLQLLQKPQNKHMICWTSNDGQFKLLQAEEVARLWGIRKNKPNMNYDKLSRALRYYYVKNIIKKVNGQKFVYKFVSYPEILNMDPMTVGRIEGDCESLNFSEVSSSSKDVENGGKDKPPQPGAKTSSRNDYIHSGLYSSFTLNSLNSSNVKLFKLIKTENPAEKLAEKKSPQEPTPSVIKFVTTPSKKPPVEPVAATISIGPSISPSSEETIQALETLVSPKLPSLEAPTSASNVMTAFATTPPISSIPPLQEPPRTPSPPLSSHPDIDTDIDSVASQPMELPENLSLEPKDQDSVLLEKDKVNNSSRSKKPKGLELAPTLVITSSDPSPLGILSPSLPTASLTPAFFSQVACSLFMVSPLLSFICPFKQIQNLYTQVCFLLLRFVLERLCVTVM
In outline:
as §1

Test [6] has as its target T4, ETV2 (Homo sapiens, UniProt O00321 1-342).
T4 sequence: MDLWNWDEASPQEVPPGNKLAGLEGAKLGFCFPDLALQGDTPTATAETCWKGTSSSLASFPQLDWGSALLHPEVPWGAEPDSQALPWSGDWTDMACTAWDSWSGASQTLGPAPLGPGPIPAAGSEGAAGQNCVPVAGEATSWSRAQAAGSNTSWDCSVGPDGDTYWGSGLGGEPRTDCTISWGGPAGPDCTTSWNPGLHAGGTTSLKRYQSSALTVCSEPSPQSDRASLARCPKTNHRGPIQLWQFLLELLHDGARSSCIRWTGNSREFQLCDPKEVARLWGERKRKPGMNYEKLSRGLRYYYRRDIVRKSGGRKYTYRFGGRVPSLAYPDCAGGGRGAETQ
Put shortly: as §1

The target of test [7] is T5, ELF3 (Homo sapiens, UniProt P78545 1-371).
T5 sequence: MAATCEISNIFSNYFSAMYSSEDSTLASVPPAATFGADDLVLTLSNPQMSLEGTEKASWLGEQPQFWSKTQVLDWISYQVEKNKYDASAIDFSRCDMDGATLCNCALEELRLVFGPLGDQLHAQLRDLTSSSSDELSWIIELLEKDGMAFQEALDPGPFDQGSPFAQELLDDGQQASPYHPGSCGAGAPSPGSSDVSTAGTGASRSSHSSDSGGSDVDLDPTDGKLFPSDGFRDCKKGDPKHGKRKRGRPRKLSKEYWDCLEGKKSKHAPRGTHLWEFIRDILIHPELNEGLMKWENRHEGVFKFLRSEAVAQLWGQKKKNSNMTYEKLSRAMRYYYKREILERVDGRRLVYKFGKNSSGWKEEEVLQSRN
In outline:
as §1

In test [8] the target is ETV1 (Homo sapiens, UniProt P50549 1-477). Put shortly:
as §1

ETV5, sequence (P41161 whole entry): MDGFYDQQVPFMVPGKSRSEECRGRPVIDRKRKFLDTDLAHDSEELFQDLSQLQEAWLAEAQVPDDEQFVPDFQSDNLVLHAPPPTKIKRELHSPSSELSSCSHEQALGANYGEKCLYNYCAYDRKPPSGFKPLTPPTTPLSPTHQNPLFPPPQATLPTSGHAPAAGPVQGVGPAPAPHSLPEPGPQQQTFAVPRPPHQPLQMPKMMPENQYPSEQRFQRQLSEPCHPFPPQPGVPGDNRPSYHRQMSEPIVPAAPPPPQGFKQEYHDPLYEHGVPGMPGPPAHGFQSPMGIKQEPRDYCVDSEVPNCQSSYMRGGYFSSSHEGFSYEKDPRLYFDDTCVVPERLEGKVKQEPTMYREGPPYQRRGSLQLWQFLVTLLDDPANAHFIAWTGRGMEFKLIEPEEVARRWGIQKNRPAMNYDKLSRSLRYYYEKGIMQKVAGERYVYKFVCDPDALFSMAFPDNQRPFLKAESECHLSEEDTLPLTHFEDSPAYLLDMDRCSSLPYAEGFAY
ETV1, sequence (P50549 whole entry): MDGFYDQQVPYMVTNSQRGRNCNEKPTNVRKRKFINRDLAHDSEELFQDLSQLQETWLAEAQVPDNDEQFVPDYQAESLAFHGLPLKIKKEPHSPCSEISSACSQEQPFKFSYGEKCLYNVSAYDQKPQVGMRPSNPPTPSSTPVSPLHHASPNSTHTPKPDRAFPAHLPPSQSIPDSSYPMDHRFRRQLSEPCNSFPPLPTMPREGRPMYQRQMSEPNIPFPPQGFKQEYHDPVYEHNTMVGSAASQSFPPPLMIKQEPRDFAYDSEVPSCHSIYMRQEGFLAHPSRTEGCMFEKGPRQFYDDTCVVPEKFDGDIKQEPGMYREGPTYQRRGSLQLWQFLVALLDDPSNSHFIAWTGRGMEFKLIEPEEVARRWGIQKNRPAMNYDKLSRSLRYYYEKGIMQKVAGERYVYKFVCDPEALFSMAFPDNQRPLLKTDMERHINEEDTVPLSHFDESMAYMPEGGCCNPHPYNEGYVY
ELF4, sequence (Q99607 whole entry): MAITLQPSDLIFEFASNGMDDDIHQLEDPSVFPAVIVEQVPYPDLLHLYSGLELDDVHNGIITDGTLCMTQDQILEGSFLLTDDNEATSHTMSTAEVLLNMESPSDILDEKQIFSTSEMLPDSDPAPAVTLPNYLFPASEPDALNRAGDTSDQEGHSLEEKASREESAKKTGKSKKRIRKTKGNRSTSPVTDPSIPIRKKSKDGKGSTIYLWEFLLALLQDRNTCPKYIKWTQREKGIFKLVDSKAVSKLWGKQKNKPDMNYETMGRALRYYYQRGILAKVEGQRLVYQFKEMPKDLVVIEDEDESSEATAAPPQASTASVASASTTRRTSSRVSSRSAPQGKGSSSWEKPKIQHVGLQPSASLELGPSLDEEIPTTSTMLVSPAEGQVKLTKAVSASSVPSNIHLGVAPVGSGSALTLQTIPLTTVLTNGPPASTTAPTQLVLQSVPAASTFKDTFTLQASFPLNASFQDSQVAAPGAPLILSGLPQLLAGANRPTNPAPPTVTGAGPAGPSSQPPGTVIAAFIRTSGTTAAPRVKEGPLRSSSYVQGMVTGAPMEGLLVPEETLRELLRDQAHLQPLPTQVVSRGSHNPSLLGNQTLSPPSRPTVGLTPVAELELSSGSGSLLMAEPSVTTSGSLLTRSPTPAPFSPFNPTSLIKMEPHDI

AACCGG: the binding signal in test [1] is 2.35 fold enrichment (6-mer frequency, TF over GST control); in test [2], 1.53 fold enrichment (6-mer frequency, TF over GST control); in test [3], 1.4 fold enrichment (6-mer frequency, TF over GST control); in test [4], 1.31 fold enrichment (6-mer frequency, TF over GST control); in test [5], 1.26 fold enrichment (6-mer frequency, TF over GST control); in test [6], 1.45 fold enrichment (6-mer frequency, TF over GST control). Besides, the binding signal was 1.36 fold enrichment (6-mer frequency, TF over GST control) in test [7] and 1.69 fold enrichment (6-mer frequency, TF over GST control) in test [8].

In the case of CACTGT, the binding signal in test [1] was 1.09 fold enrichment (6-mer frequency, TF over GST control); in test [2], 1.1 fold enrichment (6-mer frequency, TF over GST control); in test [3], 1.19 fold enrichment (6-mer frequency, TF over GST control); in test [4], 1.15 fold enrichment (6-mer frequency, TF over GST control); in test [5], 1.17 fold enrichment (6-mer frequency, TF over GST control); in test [6], 1.25 fold enrichment (6-mer frequency, TF over GST control). In addition, the binding signal was 1.04 fold enrichment (6-mer frequency, TF over GST control) in test [7] and 1.11 fold enrichment (6-mer frequency, TF over GST control) in test [8].

For the sequence GGAAGT, the binding signal is 3.88 fold enrichment (6-mer frequency, TF over GST control) in test [1]; 3.34 fold enrichment (6-mer frequency, TF over GST control) in test [2]; 3.41 fold enrichment (6-mer frequency, TF over GST control) in test [3]; 2.72 fold enrichment (6-mer frequency, TF over GST control) in test [4]; 2.27 fold enrichment (6-mer frequency, TF over GST control) in test [5]; 2.85 fold enrichment (6-mer frequency, TF over GST control) in test [6]. Besides, the binding signal in test [7] was 3.25 fold enrichment (6-mer frequency, TF over GST control); in test [8], 3.33 fold enrichment (6-mer frequency, TF over GST control).

Consider GGAAGC, for which the binding signal is 1.74 fold enrichment (6-mer frequency, TF over GST control) in test [1]; 1.79 fold enrichment (6-mer frequency, TF over GST control) in test [2]; 1.39 fold enrichment (6-mer frequency, TF over GST control) in test [3]; 1.4 fold enrichment (6-mer frequency, TF over GST control) in test [4]; 1.43 fold enrichment (6-mer frequency, TF over GST control) in test [5]; 1.54 fold enrichment (6-mer frequency, TF over GST control) in test [6]. Also, the binding signal in test [7] is 1.48 fold enrichment (6-mer frequency, TF over GST control); in test [8] it was 1.82 fold enrichment (6-mer frequency, TF over GST control).

As for CTCAGG, the binding signal was 1.09 fold enrichment (6-mer frequency, TF over GST control) in test [1]; 1.06 fold enrichment (6-mer frequency, TF over GST control) in test [2]; 1.06 fold enrichment (6-mer frequency, TF over GST control) in test [3]; 1.07 fold enrichment (6-mer frequency, TF over GST control) in test [4]; 1.05 fold enrichment (6-mer frequency, TF over GST control) in test [5]; 1.12 fold enrichment (6-mer frequency, TF over GST control) in test [6]. For the same sequence, in test [7], the binding signal was 1.15 fold enrichment (6-mer frequency, TF over GST control).

Regarding AGCAGC, the binding signal in test [1] is 1.12 fold enrichment (6-mer frequency, TF over GST control); in test [2], 1.18 fold enrichment (6-mer frequency, TF over GST control); in test [3], 1.11 fold enrichment (6-mer frequency, TF over GST control); in test [4] it was 1.14 fold enrichment (6-mer frequency, TF over GST control); in test [5] it was 1.05 fold enrichment (6-mer frequency, TF over GST control); in test [6], 1.07 fold enrichment (6-mer frequency, TF over GST control). The binding signal is 1.08 fold enrichment (6-mer frequency, TF over GST control) in test [7] and 1.17 fold enrichment (6-mer frequency, TF over GST control) in test [8].

Regarding CACAAT, the binding signal in test [1] is 1.06 fold enrichment (6-mer frequency, TF over GST control); in test [2], 1.1 fold enrichment (6-mer frequency, TF over GST control); in test [3] it was 1.13 fold enrichment (6-mer frequency, TF over GST control); in test [4], 1.09 fold enrichment (6-mer frequency, TF over GST control); in test [5], 1.12 fold enrichment (6-mer frequency, TF over GST control); in test [6] it was 1.06 fold enrichment (6-mer frequency, TF over GST control). The binding signal in test [7] was 1.19 fold enrichment (6-mer frequency, TF over GST control); in test [8], 1.09 fold enrichment (6-mer frequency, TF over GST control).

On to ATACGG, for which the binding signal was 1.16 fold enrichment (6-mer frequency, TF over GST control) in test [1]; 1.25 fold enrichment (6-mer frequency, TF over GST control) in test [2]; 1.2 fold enrichment (6-mer frequency, TF over GST control) in test [3]; 1.2 fold enrichment (6-mer frequency, TF over GST control) in test [4]; 1.03 fold enrichment (6-mer frequency, TF over GST control) in test [5]; 1.22 fold enrichment (6-mer frequency, TF over GST control) in test [6]. In addition, the binding signal in test [7] is 1.25 fold enrichment (6-mer frequency, TF over GST control); in test [8] it was 1.21 fold enrichment (6-mer frequency, TF over GST control).
